In the supplement of paper PMC10849652:
Of roughly 7,900 targets only a part is listed; those with a hit were picked by preference. About 0.6% of all pairs of compound and target were hits.

Columns and labels:
Assay in all cases: log2 fold change, soluble protein after heating vs DMSO (PISA); higher = thermal stabilisation; K562 cells, 10 uM, 30 min; active = over 0.2 and 3.5 SD of the protein, either way, in both replicates (recomputed)
[1] = compound: COC1=CC=C(C=C1)CN2C=CC3=C2C=C(C=C3)C(=O)NO
Outline: (§1)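 Quantification of soluble protein used TMTpro 16plex LC-MS/MS, with channel sums equalised. Samples were the supernatant after 21,000xg for 90 min of pooled aliquots from K562 cells (2×10^6 cells/mL) treated with 10 μM compound for 30 min, heated for 3 min over 48°C-58°C, and extracted in PBS with 0.5% NP-40 at 4°C. Values, from duplicates, describe thermal stability against control samples on a log2 fold-change scale.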

[2] = compound: CON(C)C(=O)N1N=C(c2cc(F)ccc2F)S[C@@]1(CCCN)c1ccccc1 [filanesib]
Outline: as §1

[3] = compound: CO[C@H]1C[C@@H]2CC[C@@H](C)[C@@](O)(O2)C(=O)C(=O)N2CCCC[C@H]2C(=O)O[C@H]([C@H](C)C[C@@H]2CC[C@H](n3cnnn3)[C@H](OC)C2)CC(=O)[C@H](C)/C=C(\C)[C@@H](O)[C@@H](OC)C(=O)[C@H](C)C[C@H](C)/C=C/C=C/C=C/1C [zotarolimus]
Outline: as §1

[4] = compound: COc1cc(C(=O)O)ccc1NC(=O)[C@@H]1N[C@@H](CC(C)(C)C)[C@](C#N)(c2ccc(Cl)cc2F)[C@H]1c1cccc(Cl)c1F [idasanutlin]
Outline: as §1

[5] = compound: COc1cc(Nc2ncc3c(n2)-c2ccc(Cl)cc2C(c2c(F)cccc2OC)=NC3)ccc1C(=O)O [alisertib]
Outline: as §1

[6] = compound: COc1cc2nc(-c3cc(F)ccc3O)nc(N[C@@H]3CNC[C@H]3C(C)(C)O)c2cc1OC
Outline: as §1

[7] = compound: COc1cc2ncnc(Nc3ccc(F)c(Cl)c3)c2cc1OCCCN1CCOCC1 [gefitinib]
Outline: as §1

[8] = compound: COc1cccc2cc(-c3nc([C@H]4CC[C@H](C(=O)O)CC4)n4ncnc(N)c34)[nH]c12
Outline: as §1

[9] = compound: CS(=O)(=O)CCNCc1ccc(-c2ccc3ncnc(Nc4ccc(OCc5cccc(F)c5)c(Cl)c4)c3c2)o1 [lapatinib]
Outline: as §1

[10] = compound: CS(=O)(=O)N1CCN(Cc2cc3nc(-c4cccc5[nH]ncc45)nc(N4CCOCC4)c3s2)CC1 [pictilisib]
Outline: as §1

Measured: log2 fold change

CTSC (UniProt P53634)
Chain of UniProt P53634 (P53634 whole entry, looked up): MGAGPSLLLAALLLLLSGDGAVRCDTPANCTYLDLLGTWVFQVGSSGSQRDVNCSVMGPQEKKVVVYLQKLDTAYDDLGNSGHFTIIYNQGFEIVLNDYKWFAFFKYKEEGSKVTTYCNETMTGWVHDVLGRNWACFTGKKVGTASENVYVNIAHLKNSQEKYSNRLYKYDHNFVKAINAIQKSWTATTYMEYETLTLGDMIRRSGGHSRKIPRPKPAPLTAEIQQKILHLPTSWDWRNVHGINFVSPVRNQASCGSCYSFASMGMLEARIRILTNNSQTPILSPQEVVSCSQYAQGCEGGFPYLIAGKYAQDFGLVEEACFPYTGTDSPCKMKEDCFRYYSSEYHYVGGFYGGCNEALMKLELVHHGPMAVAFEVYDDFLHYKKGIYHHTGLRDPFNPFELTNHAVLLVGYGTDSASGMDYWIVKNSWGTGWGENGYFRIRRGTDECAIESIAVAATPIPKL
inactive: [1] 0.019 | [2] -0.065 | [3] 0.001 | [4] -0.024 | [5] 0.021 | [6] -0.04 | [7] 0.036 | [8] 0.026 | [9] -0.031 | [10] 0.083

EEF1A1 (UniProt P68104)
inactive: [1] 0.081 | [2] -0.119 | [3] 0.182 | [4] -0.086 | [5] -0.347 | [6] -0.216 | [7] -0.029 | [8] -0.034 | [9] 0.1

EBNA1BP2 (UniProt Q99848)
inactive: [1] -0.054 | [2] 0.686 | [3] 0.069 | [4] 0.283 | [5] -0.172 | [6] -0.095 | [7] -0.01 | [8] -0.216 | [9] 0.153 | [10] -0.069

FAM3A (UniProt P98173)
Chain of UniProt P98173 (P98173 whole entry, looked up): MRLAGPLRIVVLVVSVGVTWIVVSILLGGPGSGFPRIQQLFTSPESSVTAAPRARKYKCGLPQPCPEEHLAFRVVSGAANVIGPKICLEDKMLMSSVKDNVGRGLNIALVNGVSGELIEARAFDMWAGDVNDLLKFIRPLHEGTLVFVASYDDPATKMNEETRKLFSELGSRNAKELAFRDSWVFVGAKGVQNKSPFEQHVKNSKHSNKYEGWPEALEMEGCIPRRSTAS
inactive: [1] -0.057 | [2] -0.022 | [3] 0.005 | [4] 0.007 | [5] 0.044 | [6] -0.021 | [7] 0.04 | [8] 0.066 | [9] 0.067 | [10] 0.055

DSN1 (UniProt Q9H410)
Chain of UniProt Q9H410 (Q9H410 whole entry, looked up): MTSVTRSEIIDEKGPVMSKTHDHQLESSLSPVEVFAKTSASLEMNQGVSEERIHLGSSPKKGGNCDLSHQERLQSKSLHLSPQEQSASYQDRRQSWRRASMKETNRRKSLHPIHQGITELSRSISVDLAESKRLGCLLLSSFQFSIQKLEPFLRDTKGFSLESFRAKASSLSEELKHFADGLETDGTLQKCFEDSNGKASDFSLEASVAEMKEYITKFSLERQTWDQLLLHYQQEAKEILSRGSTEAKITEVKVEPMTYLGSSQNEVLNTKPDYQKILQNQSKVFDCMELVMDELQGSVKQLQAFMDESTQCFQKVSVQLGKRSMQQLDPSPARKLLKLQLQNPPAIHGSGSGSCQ
inactive: [1] 0.032 | [2] 0.048 | [3] 0.114 | [4] -0.013 | [5] 0.018 | [6] -0.017 | [7] 0.113 | [8] -0.23 | [9] -0.028

CUTA isoform 2 (UniProt O60888)
Chain of UniProt O60888 (O60888 whole entry, looked up): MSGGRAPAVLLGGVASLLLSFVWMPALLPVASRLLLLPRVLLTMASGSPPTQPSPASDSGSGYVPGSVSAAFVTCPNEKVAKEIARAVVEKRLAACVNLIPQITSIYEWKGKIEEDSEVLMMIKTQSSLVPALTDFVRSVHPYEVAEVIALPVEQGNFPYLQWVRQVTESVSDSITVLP
inactive: [1] 0.248 | [2] 0.108 | [3] -0.159 | [4] 0.002 | [5] -0.055 | [6] -0.225 | [7] 0.037 | [8] 0.012 | [9] 0.023 | [10] -0.358

ERLIN1 (UniProt O75477)
inactive: [1] -0.013 | [2] 0.031 | [3] 0.037 | [4] 0.128 | [5] -0.092 | [6] -0.075 | [7] -0.051 | [8] -0.14 | [9] 0.006 | [10] -0.107

FAM50A (UniProt Q14320)
Chain of UniProt Q14320 (Q14320 whole entry, looked up): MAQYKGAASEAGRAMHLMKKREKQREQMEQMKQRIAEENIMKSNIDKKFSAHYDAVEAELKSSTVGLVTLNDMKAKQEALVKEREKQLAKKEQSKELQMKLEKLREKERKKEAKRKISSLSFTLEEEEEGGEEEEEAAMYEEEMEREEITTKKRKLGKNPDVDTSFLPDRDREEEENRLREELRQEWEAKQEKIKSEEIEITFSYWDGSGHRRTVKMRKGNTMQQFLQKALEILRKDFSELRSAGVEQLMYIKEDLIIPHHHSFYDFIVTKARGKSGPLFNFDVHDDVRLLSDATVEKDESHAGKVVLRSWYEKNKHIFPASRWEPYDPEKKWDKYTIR
inactive: [1] -0.019 | [2] -0.008 | [3] 0.026 | [4] -0.025 | [5] -0.003 | [6] -0.026 | [7] 0.039 | [8] -0.025 | [9] 0.022 | [10] 0.056

FAM160B1 (UniProt Q5W0V3)
inactive: [1] 0.026 | [2] -0.145 | [3] 0.004 | [4] -0.053 | [5] -0.096 | [6] -0.092 | [7] 0.047 | [8] -0.027 | [9] 0.009 | [10] -0.009

EIF4G1 isoform 8 (UniProt Q04637)
Chain of UniProt Q04637 (Q04637 whole entry, looked up): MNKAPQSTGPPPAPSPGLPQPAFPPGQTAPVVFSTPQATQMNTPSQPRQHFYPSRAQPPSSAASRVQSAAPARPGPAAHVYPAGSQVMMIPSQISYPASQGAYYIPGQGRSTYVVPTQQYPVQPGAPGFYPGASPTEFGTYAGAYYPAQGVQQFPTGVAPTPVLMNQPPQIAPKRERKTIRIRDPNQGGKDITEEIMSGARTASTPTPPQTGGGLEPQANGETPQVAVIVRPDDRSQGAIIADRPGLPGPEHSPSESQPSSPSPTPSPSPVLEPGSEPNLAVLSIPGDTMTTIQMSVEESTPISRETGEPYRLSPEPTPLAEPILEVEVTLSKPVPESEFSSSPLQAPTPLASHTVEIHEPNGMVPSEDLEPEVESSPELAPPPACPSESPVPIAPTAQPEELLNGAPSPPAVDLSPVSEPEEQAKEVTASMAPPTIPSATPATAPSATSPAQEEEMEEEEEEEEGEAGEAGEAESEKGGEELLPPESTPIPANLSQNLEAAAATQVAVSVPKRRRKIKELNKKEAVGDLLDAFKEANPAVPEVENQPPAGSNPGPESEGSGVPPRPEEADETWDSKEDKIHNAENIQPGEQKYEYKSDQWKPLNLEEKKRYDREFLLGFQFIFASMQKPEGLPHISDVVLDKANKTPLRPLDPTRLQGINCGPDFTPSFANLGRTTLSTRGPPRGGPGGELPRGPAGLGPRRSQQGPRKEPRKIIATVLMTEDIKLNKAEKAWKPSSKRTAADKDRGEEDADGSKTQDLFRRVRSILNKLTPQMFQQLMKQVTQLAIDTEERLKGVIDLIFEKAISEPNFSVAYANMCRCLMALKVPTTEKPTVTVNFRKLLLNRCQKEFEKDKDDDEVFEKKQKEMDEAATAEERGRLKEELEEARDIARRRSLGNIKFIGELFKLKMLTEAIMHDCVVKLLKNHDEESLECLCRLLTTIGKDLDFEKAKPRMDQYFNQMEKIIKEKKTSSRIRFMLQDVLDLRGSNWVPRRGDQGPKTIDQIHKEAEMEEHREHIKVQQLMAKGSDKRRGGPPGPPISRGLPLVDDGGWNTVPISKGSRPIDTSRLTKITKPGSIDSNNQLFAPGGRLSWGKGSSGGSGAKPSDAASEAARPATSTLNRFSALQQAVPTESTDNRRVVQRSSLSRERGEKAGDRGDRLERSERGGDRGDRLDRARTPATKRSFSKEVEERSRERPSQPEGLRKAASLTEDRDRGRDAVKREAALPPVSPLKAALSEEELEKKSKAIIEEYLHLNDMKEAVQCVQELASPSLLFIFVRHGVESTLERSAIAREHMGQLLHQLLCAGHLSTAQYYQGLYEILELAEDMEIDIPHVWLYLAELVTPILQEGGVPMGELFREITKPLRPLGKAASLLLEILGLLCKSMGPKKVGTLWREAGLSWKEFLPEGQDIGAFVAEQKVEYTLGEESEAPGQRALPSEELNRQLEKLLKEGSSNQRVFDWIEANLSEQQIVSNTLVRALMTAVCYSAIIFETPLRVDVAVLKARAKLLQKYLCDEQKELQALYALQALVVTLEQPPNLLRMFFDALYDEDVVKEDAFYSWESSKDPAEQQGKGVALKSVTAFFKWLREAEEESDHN
inactive: [1] 0.01 | [2] 0.067 | [3] -0.121 | [4] 0.09 | [5] -0.007 | [6] -0.003 | [7] -0.114 | [8] -0.369 | [9] -0.073 | [10] -0.27

DDX5 (UniProt P17844)
Chain of UniProt P17844 (P17844 whole entry, looked up): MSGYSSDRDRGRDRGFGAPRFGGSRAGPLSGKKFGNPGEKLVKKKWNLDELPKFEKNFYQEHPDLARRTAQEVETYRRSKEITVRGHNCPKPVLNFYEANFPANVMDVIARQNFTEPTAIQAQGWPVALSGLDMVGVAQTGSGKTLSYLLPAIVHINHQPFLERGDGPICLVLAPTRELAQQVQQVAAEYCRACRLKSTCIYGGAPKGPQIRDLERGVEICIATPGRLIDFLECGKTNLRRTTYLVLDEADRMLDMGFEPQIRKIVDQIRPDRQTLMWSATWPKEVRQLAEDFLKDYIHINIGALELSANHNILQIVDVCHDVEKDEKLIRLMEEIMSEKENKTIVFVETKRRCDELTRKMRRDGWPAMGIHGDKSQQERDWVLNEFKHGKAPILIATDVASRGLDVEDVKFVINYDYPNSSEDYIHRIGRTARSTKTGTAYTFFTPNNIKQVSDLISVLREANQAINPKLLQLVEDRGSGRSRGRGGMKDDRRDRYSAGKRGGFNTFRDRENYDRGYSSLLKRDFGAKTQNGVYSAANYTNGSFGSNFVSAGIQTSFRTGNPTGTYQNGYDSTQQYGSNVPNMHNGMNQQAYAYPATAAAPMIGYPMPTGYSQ
inactive: [1] 0.118 | [2] 0.013 | [3] 0.062 | [4] 0.024 | [5] 0.006 | [6] 0.088 | [7] 0.031 | [8] 0.004 | [9] 0.02 | [10] 0.097

DDX4 (UniProt Q9NQI0)
Chain of UniProt Q9NQI0 (Q9NQI0 whole entry, looked up): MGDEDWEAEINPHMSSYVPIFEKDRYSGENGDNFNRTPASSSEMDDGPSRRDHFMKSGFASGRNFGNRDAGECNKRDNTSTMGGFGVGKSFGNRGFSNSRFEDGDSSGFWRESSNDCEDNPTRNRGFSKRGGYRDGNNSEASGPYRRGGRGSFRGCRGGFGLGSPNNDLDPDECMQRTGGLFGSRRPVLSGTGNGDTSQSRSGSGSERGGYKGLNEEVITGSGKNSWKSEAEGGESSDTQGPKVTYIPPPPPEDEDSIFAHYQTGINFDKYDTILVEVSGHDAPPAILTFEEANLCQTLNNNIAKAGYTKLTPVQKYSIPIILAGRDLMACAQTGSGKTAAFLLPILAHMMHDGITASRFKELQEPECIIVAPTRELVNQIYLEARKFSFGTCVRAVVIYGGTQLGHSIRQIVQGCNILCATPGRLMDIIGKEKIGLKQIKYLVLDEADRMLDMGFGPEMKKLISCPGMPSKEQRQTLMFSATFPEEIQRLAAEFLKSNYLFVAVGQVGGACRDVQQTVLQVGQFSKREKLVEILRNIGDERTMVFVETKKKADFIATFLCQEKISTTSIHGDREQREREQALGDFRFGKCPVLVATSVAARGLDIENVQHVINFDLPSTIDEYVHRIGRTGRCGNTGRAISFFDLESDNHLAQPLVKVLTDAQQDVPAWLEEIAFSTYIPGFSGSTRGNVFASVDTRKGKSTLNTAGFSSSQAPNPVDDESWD
inactive: [1] -0.474 | [2] 0.186 | [3] 0.004 | [4] 0.42 | [5] 0.172 | [6] 0.368 | [7] 0.048 | [8] -0.715 | [9] -0.399 | [10] 0.17

DUS3L (UniProt Q96G46)
inactive: [1] 0.069 | [2] 0.018 | [3] 0.001 | [4] 0.011 | [5] -0.071 | [6] 0.01 | [7] 0.02 | [8] 0.035 | [9] -0.037 | [10] -0.181

CYFIP1 (UniProt Q7L576)
inactive: [1] 0.053 | [2] -0.027 | [3] 0.039 | [4] -0.028 | [5] 0.061 | [6] -0.004 | [7] 0.008 | [8] 0.013 | [9] 0.023 | [10] 0.097

EXOC5 (UniProt O00471)
inactive: [1] -0.005 | [2] -0.051 | [3] 0.089 | [4] -0.079 | [5] -0.01 | [6] 0.123 | [7] -0.024 | [8] -0.015 | [9] -0.028 | [10] -0.055

DHX16 (UniProt O60231)
inactive: [1] 0.008 | [2] 0.096 | [3] 0.023 | [4] -0.03 | [5] -0.079 | [6] 0.028 | [7] 0.043 | [8] 0.04 | [9] 0.02 | [10] -0.012

EDC3 (UniProt Q96F86)
inactive: [1] 0.02 | [2] 0.112 | [3] -0.156 | [4] 0.065 | [5] 0.02 | [6] 0.046 | [7] -0.013 | [8] -0.337 | [9] -0.019 | [10] -0.187

EIF4G3 isoform 3 (UniProt O43432)
inactive: [1] -0.15 | [2] 0.063 | [3] 0.002 | [4] 0 | [5] -0.003 | [6] -0.01 | [7] 0.032 | [8] -0.32 | [9] 0.142

EHBP1L1 (UniProt Q8N3D4)
inactive: [1] 0.054 | [2] 0.147 | [3] 0.065 | [4] -0.021 | [5] -0.098 | [6] 0.119 | [7] -0.009 | [8] -0.026 | [9] 0.03 | [10] 0.217

FADS3 (UniProt Q9Y5Q0)
inactive: [1] -0.067 | [2] -0.151 | [3] -0.062 | [4] 0.007 | [5] 0.005 | [6] -0.036 | [7] 0.04 | [8] 0.168 | [9] 0.097 | [10] 0.168

DHRS3 (UniProt O75911)
inactive: [1] 0.13 | [2] -0.009 | [3] -0.056 | [4] -0.107 | [5] 0.008 | [6] 0.031 | [7] 0.067 | [8] 0.021 | [9] 0.065 | [10] 0.019

CTNNB1 (UniProt P35222)
inactive: [1] -0.082 | [2] 0.174 | [3] 0.029 | [4] -0.056 | [5] -0.084 | [6] 0.072 | [7] -0.001 | [8] 0.054 | [9] 0 | [10] -0.2

EXOC6 (UniProt Q8TAG9)
inactive: [1] -0.021 | [2] 0.017 | [3] 0.151 | [4] -0.058 | [5] -0.013 | [6] 0.119 | [7] -0.037 | [8] -0.101 | [9] -0.052 | [10] -0.003

DNAJB12 (UniProt Q9NXW2)
inactive: [1] 0.023 | [2] -0.024 | [3] -0.06 | [4] -0.006 | [5] -0.081 | [6] 0.023 | [7] 0.029 | [8] 0.006 | [9] -0.033 | [10] -0.051

DFFB (UniProt O76075)
Chain of UniProt O76075 (O76075 whole entry, looked up): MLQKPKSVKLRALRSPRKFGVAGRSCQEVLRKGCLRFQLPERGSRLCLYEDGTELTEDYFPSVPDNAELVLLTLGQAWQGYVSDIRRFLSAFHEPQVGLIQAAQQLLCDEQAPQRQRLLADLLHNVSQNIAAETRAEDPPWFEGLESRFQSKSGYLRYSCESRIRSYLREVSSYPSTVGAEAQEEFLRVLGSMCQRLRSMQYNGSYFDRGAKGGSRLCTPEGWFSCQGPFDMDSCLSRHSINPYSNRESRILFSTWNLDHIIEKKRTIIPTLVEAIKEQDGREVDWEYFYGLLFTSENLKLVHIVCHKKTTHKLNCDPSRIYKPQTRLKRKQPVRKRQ
inactive: [1] -0.016 | [2] -0.141 | [3] -0.093 | [4] -0.03 | [5] -0.004 | [6] 0.06 | [7] -0.054 | [8] 0.041 | [9] -0.015 | [10] -0.074

DPH5 isoform 5 (UniProt Q9H2P9)
inactive: [1] -0.01 | [2] -0.024 | [3] -0.002 | [4] -0.049 | [5] -0.037 | [6] -0.071 | [7] 0.017 | [8] 0.046 | [9] 0.043 | [10] -0.006

EHD2 (UniProt Q9NZN4)
inactive: [1] 0.001 | [2] -0.013 | [3] 0.007 | [4] -0.025 | [5] -0.02 | [6] 0.092 | [7] -0.034 | [8] 0.055 | [9] -0.06 | [10] -0.051
